Results: the supplement of paper PMC5940239

What follows are molecules tested on Madurella mycetomatis MM55 (assay: percent growth relative to solvent control; higher = less inhibition, active = 20 or less). Settings: 100 µM; 7 days.
In the case of `CS(=O)(=O)c1cccc(-c2cnc3[nH]cc(-c4ccc(CCC(=O)O)cc4)c3c2)c1`, the percent growth is reported as 95.9% (inactive). `COc1cccc(NC(=O)c2c(NC(=O)c3cccnc3)sc3c2CCC3)c1` was tested, and the percent growth was 50.9% (inactive). In the case of `Cc1ccc(Oc2ccc(NC(=O)CNc3ccccc3N3CCCC3=O)cc2)cc1`, the percent growth is reported as 107% (inactive). `CO[C@@H](C(=O)N1Cc2[nH]nc(NC(=O)c3ccc(N4CCN(C)CC4)cc3)c2C1)c1ccccc1` was tested, and the percent growth was 157% (inactive). In the case of `NCCC(O)C(=O)N[C@@H]1C[C@H](N)[C@@H](OC2O[C@H](CN)[C@@H](O)[C@H](O)[C@H]2O)[C@H](O)C1OC1O[C@H](CO)[C@@H](O)[C@H](N)[C@H]1O` (some centres not stated), the percent growth is reported as 102% (inactive). With `Nc1ncc(-c2cn[nH]c2)cc1-c1nc2cc(Cl)cnc2[nH]1` the percent growth was 127% (inactive). In the case of `COC(=O)c1cccc2oc(-c3cccc(OC)c3NC(=O)c3cc(-c4ccccc4)on3)nc12`, the percent growth is reported as 123% (inactive). For `Cc1nc2ccccn2c1C(=O)NCc1ccc(Cl)cc1`, the percent growth was 33.1% (inactive). For `NCCCC(N)(C(=O)O)C(F)F` (configuration not stated), the percent growth was 133% (inactive). With `COCC(C)NC(=O)CSc1ncnc2sc(-c3ccccc3)cc12` (configuration not stated) the percent growth was 64.9% (inactive). For `N#Cc1ccc(-c2ccc(OCC(N)=O)cc2)cc1`, the percent growth was 96.5% (inactive). In the case of `CO[C@H]1/C=C/O[C@@]2(C)Oc3c(C)c(O)c4c(O)c(/c(=C/NN5CCN(C)CC5)c(O)c4c3C2=O)=N\C(=O)/C(C)=C\C=C/[C@H](C)[C@H](O)[C@@H](C)[C@@H](O)[C@@H](C)[C@H](OC(C)=O)[C@@H]1C`, the percent growth is reported as 92.6% (inactive).
